In PubChem BioAssay (NCI):
The panel holds about 79,000 compounds, 15% with a hit somewhere; the sample as a whole holds those more often. The source made the active and inactive calls. No stated cut-off is given here; in the data, active means growth inhibition above about 70%; inactive means the rest.

What was measured:
[1] = NCI Yeast Anticancer Drug Screen. Data for the rad50 strain (AID 155);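 further: 0% = growth of vehicle-only cultures of the same strain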; settings: S. cerevisiae rad50 strain growth inhibition, active compounds read high
Method in brief: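 Growth of the mutant yeast was measured after compound exposure and referenced to vehicle-treated cultures.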

[2] = NCI Yeast Anticancer Drug Screen. Data for the mec2-1 strain (AID 157); settings: S. cerevisiae mec2-1 strain, active compounds read high
Method in brief: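 Test agents were screened against the mec2-1 yeast strain, with defined DNA repair or cell cycle alteration. Growth was scored as inhibition against vehicle-only controls.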

[3] = NCI Yeast Anticancer Drug Screen. Data for the sgs1 mgt1 strain (AID 161);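 further: 0% = growth of cultures given vehicle only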; settings: S. cerevisiae sgs1 mgt1 strain, active compounds read high
Method in brief: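 Genetically altered yeast, compound exposure, growth inhibition relative to vehicle.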

[4] = NCI Yeast Anticancer Drug Screen. Data for the cln2 rad14 strain (AID 165);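 further: 0% = growth equal to vehicle treated cultures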; settings: S. cerevisiae cln2 rad14 strain, active compounds read high
Method in brief: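 Growth of compound-exposed yeast (cln2 rad14 genotype) measured and expressed as inhibition relative to vehicle.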

[5] = NCI Yeast Anticancer Drug Screen. Data for the bub3 strain (AID 167); settings: S. cerevisiae bub3 mutant strain, active compounds read high
Method in brief: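 Whole-cell yeast assay. The mutant strain was incubated with compounds, and growth inhibition was determined by comparison with vehicle-treated cells.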

[6] = NCI Yeast Anticancer Drug Screen. Data for the mlh1 rad18 strain (AID 175); settings: S. cerevisiae mlh1 rad18 strain growth inhibition, active compounds read high
Method in brief: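 In this whole-cell yeast screen, a strain with altered DNA damage repair is challenged with compound, and its growth is measured against matched vehicle-treated controls.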

[7] = at 5.0 µM (retest, dose inferred, filed as 0.5)
[8] = at 50.0 µM (retest, dose inferred, filed as 5.0)

Measured: growth inhibition

O=S(=O)(c1ccc(O)cc1)c1ccc(Cl)cc1
inactive: [1]; [7] -8% | [1]; [8] 38% | [1]; at 50.0 µM 44.3% | [2]; [7] -11% | [2]; [8] 20% | [3]; [7] -5% | [3]; [8] 49% | [4]; [7] 4% | [4]; [8] 35% | [4]; at 50.0 µM 49.1% | [5]; [7] 0% | [5]; [8] 46% | [5]; at 50.0 µM 56.2% | [6]; [7] 4% | [6]; at 50.0 µM 48.2%
active: [2]; at 50.0 µM 81.3% | [3]; at 50.0 µM 79.5% | [6]; [8] 79%

OCc1cccc2c1Oc1ccccc1S2
active: [5]; [8] 73% | [6]; [8] 71%
inactive: [1]; [7] 2% | [1]; [8] 55% | [1]; at 50.0 µM 52.4% | [2]; [7] 4% | [2]; [8] 63% | [2]; at 50.0 µM -25.4% | [3]; [7] 1% | [3]; [8] 66% | [3]; at 50.0 µM -10.3% | [4]; [7] -5% | [4]; [8] 17% | [4]; at 50.0 µM -59.5% | [5]; [7] 11% | [5]; at 50.0 µM -37.5% | [6]; [7] 4% | [6]; at 50.0 µM 2.9%

CSc1ccc(/C=N/NC(N)=S)cc1
inactive: [1]; [7] -150% | [1]; [8] -19% | [2]; [7] -53% | [2]; [8] -4% | [3]; [7] -65% | [3]; [8] 12% | [4]; [7] -65% | [4]; [8] -19% | [4]; at 50.0 µM 43.7% | [5]; [7] -63% | [5]; [8] -3% | [6]; [7] -119% | [6]; [8] 1%
active: [1]; at 50.0 µM 91% | [2]; at 50.0 µM 76% | [3]; at 50.0 µM 81.3% | [5]; at 50.0 µM 86.5% | [6]; at 50.0 µM 84.7%

CC([N+](=O)[O-])C1(O)C(=O)c2cccc3cccc1c23 (stereo not given)
inactive: [1]; [7] -7% | [1]; [8] 55% | [1]; at 50.0 µM 64.2% | [2]; [7] 0% | [2]; at 50.0 µM 58.5% | [3]; [7] 11% | [3]; at 50.0 µM 42.2% | [4]; [7] 4% | [4]; [8] 42% | [5]; [7] 14% | [5]; at 50.0 µM 68.8% | [6]; [7] 26%
active: [2]; [8] 100% | [3]; [8] 96% | [4]; at 50.0 µM 76.7% | [5]; [8] 91% | [6]; [8] 86% | [6]; at 50.0 µM 74.5%

CCCNC(=O)OCc1ccc(NCCN(CC)CC)c2c(=O)c3ccccc3sc12
inactive: [1]; [7] 10% | [1]; [8] 17% | [1]; at 50.0 µM 69% | [2]; [7] -7% | [2]; [8] -6% | [2]; at 50.0 µM -24% | [3]; [7] -4% | [3]; [8] 16% | [3]; at 50.0 µM -8.85% | [4]; [7] 13% | [4]; [8] 17% | [4]; at 50.0 µM 9.95% | [5]; [7] 14% | [5]; [8] 10% | [5]; at 50.0 µM -31.1% | [6]; [7] 3% | [6]; [8] 2% | [6]; at 50.0 µM 1.05%

COc1cc2c(cc1O)C1Cc3ccc(OC)c(O)c3C(C2)N1C (stereo not given)
inactive: [1]; [7] 22% | [1]; [8] 21% | [1]; at 50.0 µM 66.3% | [2]; [7] 22% | [2]; [8] 10% | [2]; at 50.0 µM -3.45% | [3]; [7] 16% | [3]; [8] 13% | [3]; at 50.0 µM -4.65% | [4]; [7] 22% | [4]; [8] 19% | [4]; at 50.0 µM -5.45% | [5]; [7] 16% | [5]; [8] 24% | [5]; at 50.0 µM -5.65% | [6]; [7] 23% | [6]; [8] 20% | [6]; at 50.0 µM -68%

N#CSc1cc(SC#N)c2ccccc2c1N
active: [1]; at 50.0 µM 70.2% | [5]; at 50.0 µM 81%
inactive: [1]; [7] 0% | [1]; [8] -3% | [2]; [7] -2% | [2]; [8] -12% | [2]; at 50.0 µM 62.9% | [3]; [7] 3% | [3]; [8] -9% | [3]; at 50.0 µM 57.9% | [4]; [7] 1% | [4]; [8] -27% | [4]; at 50.0 µM -1.2% | [5]; [7] 19% | [5]; [8] 28% | [6]; [7] 8% | [6]; [8] -2% | [6]; at 50.0 µM 63.5%

CCCCC(CC(=O)O)c1ccc(Cl)cc1 (stereo not given)
active: [4]; at 50.0 µM 70%
inactive: [1]; [7] -146% | [1]; [8] -7% | [1]; at 50.0 µM 57.5% | [2]; [7] -43% | [2]; [8] 17% | [2]; at 50.0 µM 60.7% | [3]; [7] -58% | [3]; [8] 5% | [3]; at 50.0 µM 40.6% | [4]; [7] -63% | [4]; [8] 37% | [5]; [7] -61% | [5]; [8] 28% | [5]; at 50.0 µM 54.6% | [6]; [7] -133% | [6]; [8] 13% | [6]; at 50.0 µM 66%

COc1ccc2c(c1)CCC1=C2C=C[P+]1(C)C
inactive: [1]; [7] -4% | [2]; [7] -5% | [3]; [7] -1% | [4]; [7] 4% | [5]; [7] -2% | [6]; [7] -2%
active: [1]; [8] 98% | [1]; at 50.0 µM 99.5% | [2]; [8] 96% | [2]; at 50.0 µM 99.7% | [3]; [8] 100% | [3]; at 50.0 µM 99.7% | [4]; [8] 71% | [4]; at 50.0 µM 94.6% | [5]; [8] 97% | [5]; at 50.0 µM 99.7% | [6]; [8] 99% | [6]; at 50.0 µM 99.5%

CC(C)=Cc1cc2c(cc1O)CCC1C2CC[C@@]2(C)C1CC[C@@H]2O (stereo not given in full)
active: [3]; at 50.0 µM 71% | [4]; at 50.0 µM 78.6%
inactive: [1]; [7] 14% | [1]; [8] 16% | [1]; at 50.0 µM 41.2% | [2]; [7] -5% | [2]; [8] 24% | [2]; at 50.0 µM 60.1% | [3]; [7] -14% | [3]; [8] 8% | [4]; [7] 7% | [4]; [8] 29% | [5]; [7] -29% | [5]; [8] 22% | [5]; at 50.0 µM 45.8% | [6]; [7] -1% | [6]; [8] 23% | [6]; at 50.0 µM 54.2%
